Results reported in PubChem BioAssay (NCI).
The panel holds about 83,000 compounds, 20% with a hit somewhere; the sample as a whole holds those more often.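 Growth was measured after 48 h exposure to one concentration of compound in 96-well plates. Values under 10 count as active.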 Active and inactive are the calls of the source.

System: CCRF-CEM leukemia
Assay: NCI-60 one-dose screen, 48 h (100 = growth as untreated, 0 = no growth, -100 = all killed)
Settings: 10 µM unless noted

Structure (SMILES) | growth
NC1=NC(=O)NC1(c1ccccc1)c1ccccc1 | 86.2% (inactive)
N#C/C(C(=O)c1ccccc1)=C1/C(=O)Nc2ccccc21 | 103% (inactive)
CN(Cc1cccc(C(F)(F)F)c1)C(=O)[C@@H](CC(=O)N1CCC(N2CCCCC2)CC1)N1C(=O)[C@@H](N2C(=O)OC[C@@H]2c2ccccc2)[C@H]1/C=C/c1ccccc1 | 90.6% (inactive)
CCOc1ccc(S(=O)(=O)Nc2ccc3c(c2)N(S(=O)(=O)CC)CCC3)cc1 | 81.1% (inactive)
CCOC(=O)C(=Cc1ccccc1[N+](=O)[O-])C(=O)OCC | 2.19% (active)
COc1cc(/C=C/C(=O)/C=C/c2ccc(-n3ccnc3C)cc2)ccc1O | 35.5% (inactive)
CCOC(=O)CC(c1ccccc1)C(C#N)c1ccccc1 (stereo not drawn) | 98.9% (inactive)
Cc1ccc(C2=C/C(=C/c3ccc(Br)cc3)C(=O)N2CCc2ccc(S(N)(=O)=O)cc2)cc1 | 104% (inactive)
Cc1ccc(NC(=O)N[C@@H](Cc2cc(F)cc(F)c2)C(=O)N[C@@H]2C(=O)N3CCC[C@H]3C(=O)N3CCCC[C@H]3C(=O)N[C@@H](C)C(=O)N3C[C@H](C)C[C@H]3C(=O)O[C@H]2C)cc1 | 54.8% (inactive)
C=C(C)[C@@H]1CC[C@]2(C)[C@H](CC[C@@H]3[C@@H]([C@@](C)(O)CCC=C(C)C)CC[C@]32C)[C@@]1(C)CCC(=O)O | 0.565% [100 µM] (active)
C=CCCCCCCCCC(=O)OC(C)C | 2.8% (active)
O=C1Nc2ccccc2/C1=C/C(=O)c1ccc(N2CCCCC2)cc1 | 5.19% (active)
O=C(N=c1n(-c2ccccc2)nc2n1CCN2C1=NCCN1C(=O)c1ccc(Cl)cc1)c1ccc(Cl)cc1 | 51.4% (inactive)
CC1=CC[C@@H]2C(C)(C)[C@@H](O)CC[C@@]2(C)[C@@H]1COc1ccc2ccc(=O)oc2c1 | 41.7% (inactive)
CSc1nc2sc3cc(Cl)c(Cl)cc3n2c(=N)c1C#N | 107% (inactive)
COc1ccc(C(=O)CCC(=O)O)cc1 | 48.6% (inactive)
O=C(CCNCc1ccccc1)c1ccccc1 | 116% (inactive)
NC(=O)CC1C=CCC1 (stereo not drawn) | 82.4% (inactive)
CCNc1cc2c(cc1Br)-c1ccccc1C2=O | 97.2% (inactive)

Structure (SMILES) | growth
O=C(O)c1cn(C2CC2)c2cc(N3CCN(Cc4c(O)ccc5ccccc45)CC3)c(F)cc2c1=O | 67.7% (inactive)
CCOC(=O)COc1ccc2c(c1)O/C(=C\c1ccc(O)cc1)C2=O | 118% (inactive)
Nc1cc(NN=C(c2ccc(O)cc2)c2ccc(O)cc2)c([N+](=O)[O-])cc1[N+](=O)[O-] | 91.3% (inactive)
CCCCCCNC(=O)Nc1ncnc2c1ncn2-c1ccccc1 | 103% (inactive)
C[C@]12CCc3c(ccc4cc(O)ccc34)[C@@H]1CC[C@H]2O | 90.4% (inactive)
Nc1nc(Nc2ccccc2)c2ncn(Cc3ccc4c(c3)OCO4)c2n1 | 66.8% (inactive)
COc1ccc(OC)c(NC=O)c1 | 127% (inactive)
Fc1cc2[nH]ncc2c2c3c(c(-c4cn[nH]c4)nc12)CCCC3 | 7.75% (active)
CCN(CC)CCCCCCNc1cccc2cc(Br)cnc12 | 57% (inactive)
O=C(CSc1nc2ccc([N+](=O)[O-])cc2[nH]1)Nc1cccc(Cl)c1 | 16.4% (inactive)
CCN(CC)CCCOc1ccc2c(c1)O/C(=C\c1cccc(OC)c1)C2=O | 102% (inactive)
CC1(C)C(=O)/C(=C\c2ccco2)C[C@]2(C)[C@H]3CC=C4[C@@H]5C[C@](C)(C(=O)O)CC[C@]5(C)CC[C@@]4(C)[C@]3(C)CC[C@@H]12 | -22.7% [100 µM] (active)
C=C(C)[C@@H]1CC[C@]2(C(=O)NCCCCCCN(CCCN)CCCN)CC[C@]3(C)[C@H](CC[C@@H]4[C@@]5(C)CC[C@H](OCCCN)C(C)(C)[C@@H]5CC[C@]43C)[C@@H]12 | 11.8% [100 µM] (inactive)
C=C(C)[C@@H]1CC[C@]2(COC(=O)c3ccccc3C(=O)O)CC[C@]3(C)[C@H](CC[C@@H]4[C@@]5(C)CC[C@H](OC(=O)c6ccccc6C(=O)O)C(C)(C)[C@@H]5CC[C@]43C)[C@@H]12 | 46.4% [100 µM] (inactive)
COc1ccc2c(c1)c(-c1noc(-c3cn(C)c4ncc(F)cc34)n1)cn2C | 99% (inactive)
c1ccc(-c2nnc(-c3c[nH]c4ncccc34)s2)cc1 | 101% (inactive)
O=C1COCCN1c1ccc(NCc2cn(Cc3ccc(F)cc3)c3ccccc23)cc1 | 92.9% (inactive)
CC(=O)Nc1ccc2nc3ccc(NC(C)=O)cc3[n+](-c3ccccc3)c2c1 | 73.1% (inactive)
CCCCNC(=O)NS(=O)(=O)Cc1ccccc1 | 93.1% (inactive)
